# Measurements taken from PubChem BioAssay (Tox21).
# Results filed as inconclusive are left out. The source made the active and inactive calls. Calls follow the shape of the full dose curve.
# Experiment: qHTS assay for small molecules that induce genotoxicity in human embryonic kidney cells expressing luciferase-tagged ATAD5 - cell viability (AID 651634); also: nearly all actives have a fitted effect of over 25% in size
# Conditions: HEK293T ATAD5-luc cells viability, CellTiter-Fluor, 15.5 h; series mostly up to 83.3 µM; activity, negative = cytotoxicity: at the top concentration
# How it was run: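 Seeding of 2,000 HEK293T ATAD5-luciferase cells per well preceded pin-tool compound transfer. Plates sat 15.5 hr at 37C under 5% CO2, then fluorescence was read after 30 min with CellTiter-Fluor.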
# % is scaled to controls: 0 for no effect and ±100 for the full control effect.
SMILES,"activity, negative = cytotoxicity",Potency
NC(=O)N(O)[C@@H]1COc2cc(OCc3ccccc3)ccc21,16% (inactive),–
N#C/C(=C1/SC[C@@H](c2ccc(Cl)cc2Cl)S1)n1ccnc1,–,inactive
c1cc[c]([Bi]([c]2ccccc2)[c]2ccccc2)cc1,25.4% (inactive),–
CC(=O)OCC(=O)[C@@]12OC(C)(C)O[C@@H]1C[C@H]1[C@@H]3C[C@H](F)C4=CC(=O)C=C[C@]4(C)[C@@]3(F)[C@@H](O)C[C@@]12C,-5.96% [at 39.1 µM] (inactive),–
CCCCCCOC(=O)CCCCCCCC(=O)OCCCCCC,18.7% (inactive),–
O=C(Nc1ccccc1)Nc1ccccc1,-3.84% [at 95.3 µM] (inactive),–
CC(N)CN (centres undefined),6.13% [at 95.3 µM] (inactive),–
CCc1cccc(N(C)C(N)=Nc2cccc3ccccc23)c1,3.02% (inactive),–
O=C(CCC1CCN(Cc2ccccc2)CC1)c1ccc2c(c1)NCCCC2,5.91% (inactive),–
CN(C)C(=O)Nc1ccc(Oc2ccc(Cl)cc2)cc1,-10.1% (inactive),–
CC(C)C(OC(=O)c1ccccc1)C(C)(C)COC(=O)c1ccccc1 (centres undefined),15.8% (inactive),–
Cc1nccn1-c1ccc(Sc2cccc(C3(C(N)=O)CCOCC3)c2)cc1,-3.55% (inactive),–
CC1=C(/C=C/C(C)=C\C=C\C(C)=C\C(=O)O)C(C)(C)CCC1,12.5% (inactive),–
Cc1c(C(=O)NN2CCCCC2)nn(-c2ccc(Cl)cc2Cl)c1-c1ccc(Cl)cc1,-4.36% (inactive),–
Brc1cc(-c2ccc(Br)c(Br)c2Br)cc(Br)c1Br,-22.2% (inactive),–
CC(=O)Oc1ccc2c(c1)CC[C@@H]1[C@@H]2CC[C@]2(C)[C@@H](O)CC[C@@H]12,-16.9% (inactive),–
COC(OC)(C(=O)c1ccccc1)c1ccccc1,21.3% (inactive),–
CC1C2CC(CC2C2CCCC(O)C2)C1(C)C (centres undefined),-18.6% (inactive),–
CC1=NN(c2ccc(C(=O)O)cc2)C(=O)C1,-10.7% (inactive),–
